Assay outcomes: PubChem BioAssay, Broad Institute
MITF act = MITF TRPM1 promoter activation in melanoma cells. SK-MEL-5 TRPM1-promoter luciferase, 24 h; % of positive control, neutral wells = 0. hit rate 0.75% among 300,000. activation, % at 12.5 µM;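 active = mean activation of at least 80% with every replicate also reaching 80%; inconclusive = mean reaches 80% but some replicate falls short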
Wnt bcat act = activates Wnt/beta-catenin signaling in a reporter cell assay; activator, plate reader; activation, % at 9.35 µM; hit rate 1.2% among 300,000; in the data active = activation above about 30%, passing the limit was not always enough; inconclusive = no clear call, values can overlap the other calls
esBAF inh = inhibitors of esBAF chromatin remodeling in mouse ES cells. Bmi1-luciferase knock-in reporter, 24 h; 100% = twice the neutral-well signal. reporter increase, % at 12.5 µM. hit rate 2% among 350,000. AID 602393; in the data active = activation above about 40%; inconclusive = no clear call, values can overlap the other calls;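 also: a rise in the Bmi1 reporter signal indicates esBAF inhibition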
Statin myotox sup = suppressors of simvastatin-induced myotoxicity in C2C12 myotubes. ATP luminescence, 48 h; scaled: DMSO 0, geranylgeraniol control 100. rescue of ATP level, % at 7.49 µM. hit rate 0.78% among 330,000;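 active = mean ATP rescue above about 67%, or every replicate alone reaching that limit, limit read from the data, passing the limit was not always enough; inconclusive = no clear call, values can overlap the other calls; inactive = mean under the limit and some replicate under it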;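 also: myotubes were challenged with 10 µM simvastatin during compound exposure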
Rtt109 Vps75 = blocks Candida albicans Rtt109/Vps75 acetyltransferase activity. inhibition, % at 34.9 µM. purified Rtt109/Vps75, ThioGlo CoA-SH fluorescence, 4 h. hit rate 0.16% among 330,000. AID 540336;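 active = inhibition of at least 50% in every replicate; inconclusive = best replicate reaches 50% inhibition but some replicates fall short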
Target sequence (Q5AAJ8 whole entry, looked up): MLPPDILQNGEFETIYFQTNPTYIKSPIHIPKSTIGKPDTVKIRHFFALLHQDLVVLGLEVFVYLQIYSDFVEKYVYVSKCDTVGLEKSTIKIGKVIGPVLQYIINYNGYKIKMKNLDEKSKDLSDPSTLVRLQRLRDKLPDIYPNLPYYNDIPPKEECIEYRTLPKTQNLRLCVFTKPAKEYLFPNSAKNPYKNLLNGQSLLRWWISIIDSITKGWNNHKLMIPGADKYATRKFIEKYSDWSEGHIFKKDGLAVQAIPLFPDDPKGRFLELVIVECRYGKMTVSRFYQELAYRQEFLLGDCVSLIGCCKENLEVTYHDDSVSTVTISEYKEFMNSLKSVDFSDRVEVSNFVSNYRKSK
Hits are given with their value. Most compounds without a hit are left out; they make up all but 3.1% or so of the library.

For CC(C(=O)NCC1CCCO1)n1cccc1C(=O)c1ccccc1 (stereo not given) the results were MITF act inactive, Wnt bcat act inactive, esBAF inh inactive, Statin myotox sup 106.9 and Rtt109 Vps75 inactive.
For COc1ccccc1NC(=O)N[C@H]1CC[C@@H](CC(=O)N2CCC(Cc3ccccc3)CC2)O[C@H]1CO the results were esBAF inh inactive and Statin myotox sup inactive.
`COCC(=O)N1C[C@H](C)[C@H](OC)CN(C)C(=O)c2cc(NC(=O)c3cnccn3)ccc2OC[C@H]1C` gave esBAF inh inactive and Statin myotox sup inactive.
For O=C(c1ccccc1)c1cccn1CC(=O)N1CCCCCC1 the results were MITF act inactive, esBAF inh inactive, Statin myotox sup 109.7 and Rtt109 Vps75 inactive.
For CC(=O)N(C)c1ccc(NC(=O)Cc2cccc3ccccc23)cc1 the results were MITF act inactive, Wnt bcat act inactive, esBAF inh inactive, Statin myotox sup 123 and Rtt109 Vps75 inactive.
`CCN(CC)C(=O)c1sc(N)c(C#N)c1C` gave MITF act inactive, esBAF inh inactive, Statin myotox sup 128 and Rtt109 Vps75 inactive.
For Brc1ccccc1-n1nnc(-c2nccs2)n1 the results were MITF act 91, Wnt bcat act 45, esBAF inh inconclusive, Statin myotox sup inactive and Rtt109 Vps75 inactive.
CNC[C@H]1Oc2cc(C#CC3(O)CCCC3)ccc2S(=O)(=O)N([C@@H](C)CO)C[C@@H]1C was read as esBAF inh inactive and Statin myotox sup inactive.
`O=C(Cn1cnc2c(nnn2Cc2ccc(F)cc2)c1=O)NC1CCCC1` gave MITF act inactive, esBAF inh inactive, Statin myotox sup 140.7 and Rtt109 Vps75 inactive.
`c1ccc(CN2CN=C(Nc3nc4ccccc4s3)NC2)cc1` gave MITF act inactive, Wnt bcat act inactive, esBAF inh inactive, Statin myotox sup inactive and Rtt109 Vps75 inactive.
CCCC(=O)Nc1ccc2c(c1)C(=O)N(C)C[C@@H](OC)[C@@H](C)CN(CCC(F)(F)F)[C@@H](C)CO2 was read as esBAF inh inactive and Statin myotox sup inactive.
`CCCCN(CCCC)Cc1ccc(C(=O)NNC(=O)Nc2ccc(Cl)cc2)o1` gave MITF act inactive, Wnt bcat act inactive, esBAF inh inactive, Statin myotox sup inactive and Rtt109 Vps75 inactive.
Screening COc1ccc(S(=O)(=O)Nc2ccc3c(c2)CC(=O)N([C@H](C)CO)C[C@H](C)[C@@H](CN(C)Cc2ccc(C(=O)Nc4ccccc4N)cc2)O3)cc1 returned esBAF inh inactive and Statin myotox sup inactive.
CC1CCc2c(nc3sc4c(c3c2N)CCCC4)C1 (stereo not given) was read as MITF act inactive, Wnt bcat act inactive, esBAF inh inactive, Statin myotox sup inactive and Rtt109 Vps75 inactive.
`COc1ccccc1OCc1cc(C(=O)N2CC3C[C@@H]4CC2C[C@H](C3)C4)no1` gave MITF act 88.9, Wnt bcat act inactive, esBAF inh 63.3, Statin myotox sup inactive and Rtt109 Vps75 inactive.
O=C(O)C[C@H]1CC[C@H]2[C@@H](COC[C@H](O)CN2S(=O)(=O)c2ccc(F)cc2)O1 was read as esBAF inh inactive and Statin myotox sup inactive.
Screening COc1ccccc1OCc1cc(-c2ccccc2)no1 returned MITF act 95.4 and Rtt109 Vps75 inactive.
For Cc1ccc2c(c1)Sc1c(ccc3ccccc13)N2 the results were MITF act inactive, Wnt bcat act 46.3, esBAF inh 51.2, Statin myotox sup inactive and Rtt109 Vps75 inactive.
Screening O=C(NNC(=O)c1cccc2ccccc12)c1ccc2c(c1)OCO2 returned MITF act inactive, Wnt bcat act inactive, esBAF inh 54, Statin myotox sup inactive and Rtt109 Vps75 inactive.
CC(=O)N1CCN(c2ncnc3ccccc23)CC1 was read as Wnt bcat act inactive, esBAF inh inactive, Statin myotox sup inactive and Rtt109 Vps75 57.6.
`CCCc1nc2ccc(C)cn2c1Cc1ccccc1` gave Wnt bcat act inactive, esBAF inh 51 and Statin myotox sup inactive.
C[C@@H]1CN([C@H](C)CO)S(=O)(=O)c2ccc(-c3cccc(F)c3)cc2O[C@@H]1CN(C)C was read as esBAF inh inactive and Statin myotox sup inactive.
Cc1ccc(/C=C/C(=O)c2nc3ccccc3[nH]2)cc1 was read as MITF act inactive, Wnt bcat act 37, esBAF inh inactive, Statin myotox sup inactive and Rtt109 Vps75 inactive.
`COc1ccc2c(CC(=O)OCC(=O)N3CCc4ccccc43)coc2c1` gave Wnt bcat act inactive, esBAF inh inactive, Statin myotox sup inactive and Rtt109 Vps75 inactive.
Screening O=C(NCc1cccs1)c1cc2c(s1)-c1ccccc1OC2 returned Wnt bcat act inactive, esBAF inh 67.8, Statin myotox sup inactive and Rtt109 Vps75 inactive.
